About 83,000 compounds went through this panel and 20% of them were active in at least one assay; those are over-represented in the sample as a whole.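 Treatment: one concentration, 48 hours, 96-well format. Scoring: percent growth, with anything below 10 considered active.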 A number with no mark means an inactive call. The source made the active and inactive calls.
Test system: MDA-MB-468 breast
Assay: NCI-60 one-dose screen, 48 h (100 = growth as untreated, 0 = no growth, -100 = all killed)
Details: 10 µM unless noted

| SMILES | growth |
| --- | --- |
| CCCCn1cnc2c(=O)[nH]cnc21 | 104% |
| O=c1[nH]c(N2CCOCC2)nc2scc(-c3ccccc3)c12 | 86.2% |
| COc1ccccc1/C=C/C(=O)c1nnn(-c2ccc(F)cc2)c1C | 38.2% |
| CC1(C)[C@@H](O)CC[C@]2(C)[C@H]3CC[C@@H]4[C@H]5[C@H](c6cn(-c7ccccc7)nn6)CC[C@]5(CO)CC[C@@]4(C)[C@]3(C)CC[C@@H]12 | 65.4% |
| CC(c1ccccc1)n1ccnc1CO (stereo not given) | 101% |
| C/C=C(\C)C(C(=O)NC1CCCCC1)N(C(=O)C1CCc2cc(F)ccc2O1)c1ccc([N+](=O)[O-])cc1 (stereo not given) | 85.6% |
| O=C(Nc1ccc2c(c1)OCO2)C(=O)c1c[nH]c2cc(F)ccc12 | 74.5% |
| COc1ccc(/C(=C\c2cc(OC)c(OC)c(OC)c2)C(=O)N2CCN(c3ccccc3)CC2)cc1O | 96.8% |
| CC(O)C(O)C(O)C(O)C(O)C(=O)NNc1ccccc1 (stereo not given) | 96.5% |
| C=C(C)C1CCC2(C(=O)O)CCC3(C)C(CCC4C5(C)CCC(OC(=O)NCc6ccccc6)C(C)(C)C5CCC43C)C12 (stereo not given) | 35.3% |
| Nc1nc(N)c2c(n1)NC(c1ccc(Cl)cc1)CC(c1ccc(Nc3nc(NCCO)nc(Nc4ccc(Cl)cc4)n3)cc1)=N2 (stereo not given) | -29% (active) |
| Cc1ccc(-c2cc3nc(C(Cl)Cl)nc(C)n3n2)cc1 | 110% |
| COC(=O)/C=C1/SC(=Nc2ccc(C(F)(F)F)cc2)N(CCc2c[nH]c3ccc(O)cc23)C1=O | 8.44% (active) |
| COc1ccc(CNc2c3ccccc3nc3ccccc23)cc1 | 27.1% |
| CN1CCN(c2ccc(/C=C/C(=O)c3ccc(O)cc3)cc2)CC1 | 89.5% |
| COc1cc(NC(=O)SC2=NCCS2)cc(OC)c1 | 93.3% |
| CCN1C(=O)N(CC)C2Nn3c(s/c(=C\c4ccccc4F)c3=O)=NC21 (stereo not given) | 28.9% |
| CCCCC1(CC)COC(CCC)OC1 (stereo not given) | 99.7% |
| COc1cccc(C(=O)NC(c2ccc(C)cc2)c2cc(Cl)c3cccnc3c2O)c1 (stereo not given) | -8.72% (active) |
| O=C1CC[C@H](c2ccc(O)c3c2C(=O)[C@@H]2O[C@@H]2C3=O)c2cccc(O)c21 | -64.8% (active) |

| SMILES | growth |
| --- | --- |
| COc1cc([C@@H]2c3cc4c(cc3[C@H](SC(=N)N)[C@H]3COC(=O)[C@H]23)OCO4)cc(OC)c1OC | -4.2% (active) |
| NCCn1cc(-c2nc(-c3c[nH]c4ncccc34)cs2)c2cc(F)ccc21 | 64.9% |
| COc1ccc(C(O)c2cc3c(N)c(C(=O)Nc4cccc5ccccc45)sc3nc2C)cc1 (stereo not given) | 23.7% |
| CN(CCCCCl)P(=O)(OCc1ccc([N+](=O)[O-])o1)C(F)(F)c1ccc(CC(=O)NC[C@@H](O)/C=C\[C@@H](O)[C@H](CO)Cc2ccccc2)cc1 (stereo not given in full) | 55% |
| Cn1cc(C(=O)c2nc(-c3c[nH]c4ccccc34)no2)c2cc(F)ccc21 | 63% |
| NC(=O)c1nc2c([nH]c1=O)CCCC2 | 95% |
| C/C(Cc1ccc(Cl)cc1)=C(\c1ccc(OCCN2CCCCCC2)cc1)c1ccc(OC(=O)C2CCCCC2)cc1 | 52.2% |
| CC(C)(C)c1cc(C(=O)Nc2ccc(C(=O)NCCN)cc2)cc(C(C)(C)C)c1 | -39.5% (active) |
| Nc1nc(Nc2ccccc2SSc2ccccc2Nc2nc(N)nc(-c3cccc(Cl)c3)n2)nc(-c2cccc(Cl)c2)n1 | 95.3% |
| CCCCn1c(-c2ccc(C(=O)O/N=C(\N)c3ccc(OC)cc3)cc2)nc(-c2ccccc2)c1-c1ccccc1 | -14.4% (active) |
| CC(C)(C)n1nnnc1C(Nc1nccs1)c1cc2cccc3ccc4cccc1c4c32 (stereo not given) | -35.2% (active) |
| O=c1oc2ccc(F)cc2c(=O)n1-c1ccc(I)cc1F | -1.22% (active) |
| Cc1ccc(S(=O)(=O)OCC#CCOS(=O)(=O)c2ccc(C)cc2)cc1 | -25.3% (active) |
| Cn1c2c(cc(S(=O)(=O)c3ccccc3)c1=O)CCc1c-2cnn1-c1ccc(Cl)cc1 | -43% (active) |
| NC(=O)c1cc(I)ccc1NC(=O)/C=C/c1ccccc1Cl | 17.3% |
| CC[C@H](Nc1ncnc2nc[nH]c12)c1nc2cccc(F)c2c(=O)n1-c1ccccc1 | 3.98% (active) |
| O=C(NCCNc1cc(-c2cn(-c3ccccc3)nc2-c2cccc(O)c2)ccn1)Nc1cc(C(F)(F)F)cc(C(F)(F)F)c1 | 93.6% |
| COc1ccc2nc3ccccc3c(NCc3ccc(C)cc3)c2c1 | -18.6% (active) |
| Cn1cnc([N+](=O)[O-])c1S(=O)(=O)Oc1ccc(Cl)cc1 | 29.8% |
| CC1=CC[C@@H]2CC[C@]3(C)[C@H](CC[C@@H]4[C@@]5(C)CCCNC(C)(C)[C@@H]5CC[C@]43C)[C@H]2[C@@H]1C | -47.2% (active) |

From PubChem BioAssay (NCI)
